Reference: PubChem BioAssay (Tox21)
“And” between values parts separate entries of the source, which are not always exact repeats. Equal values may be shown once. Inconclusive results are not listed. Entries that show only a call come without a potency. Where a structure was tested more than once in an assay, its records may differ in their call. The source made the active and inactive calls. Calls come from the whole dose curve.

What follows are compounds tested against 5-hydroxytryptamine receptor 2A (Homo sapiens) (UniProt P28223) (assay: 5-hydroxytryptamine receptor 2A (HTR2A) small molecule agonists, cell-based qHTS assay (AID 1963587; note: nearly all actives have a fitted effect of over 30% in size)). Conditions: HTR2A-CHO cells, calcium flux fluorescence, agonist mode; series mostly up to 76.8 µM; activation: at the top concentration.
From the text: National Center for Advancing Translational Sciences [NCATS]
Division of Preclinical Innovation [DPI]
U.S. Environmental Protection Agency [EPA]
National Institutes of Environmental Health Sciences [NIEHS]
National Toxicology Program [NTP]
U.S. Food and Drug Administration [FDA]
The HTR2A receptor is a subtype of the 5-HT2 receptor that belongs to the serotonin receptor family and is a G protein-coupled receptor (GPCR). The HTR2A-CHO cell line stably expressing human 5-hydroxytryptamine receptor 2A (HTR2A) can be used for screening agonists of interactions between 5-HT2 and its ligands. The HTR2A-CHO calcium flux assay is a homogeneous fluorescence-based assay for detecting the intracellular calcium level using FDSS kinetic plate reader system.
HTR2A-CHO cells were dispensed at 2000 cells/3uL/well in 1536-well black-clear bottom plates using a Multidrop Dispenser. After the assay plates were incubated at a 37 C/5% CO2 incubator for 18 h, 3 uL of Dye Loading Buffer was transferred to the assay plate by a Flying Reagent Dispenser. The assay plates were incubated at 37 C for 1h. For agonist mode, 23 nL of compounds dissolved in DMSO, positive controls or DMSO only was transferred to the assay plate by a pin tool. The fluorescence intensity in the plates was measured using FDSS 7000EX kinetic plate reader for 2 min at 1 sec intervals.
Potency is the fitted concentration of half-maximal effect.

Sequence of 5-hydroxytryptamine receptor 2A (Homo sapiens) (P28223 whole entry, looked up): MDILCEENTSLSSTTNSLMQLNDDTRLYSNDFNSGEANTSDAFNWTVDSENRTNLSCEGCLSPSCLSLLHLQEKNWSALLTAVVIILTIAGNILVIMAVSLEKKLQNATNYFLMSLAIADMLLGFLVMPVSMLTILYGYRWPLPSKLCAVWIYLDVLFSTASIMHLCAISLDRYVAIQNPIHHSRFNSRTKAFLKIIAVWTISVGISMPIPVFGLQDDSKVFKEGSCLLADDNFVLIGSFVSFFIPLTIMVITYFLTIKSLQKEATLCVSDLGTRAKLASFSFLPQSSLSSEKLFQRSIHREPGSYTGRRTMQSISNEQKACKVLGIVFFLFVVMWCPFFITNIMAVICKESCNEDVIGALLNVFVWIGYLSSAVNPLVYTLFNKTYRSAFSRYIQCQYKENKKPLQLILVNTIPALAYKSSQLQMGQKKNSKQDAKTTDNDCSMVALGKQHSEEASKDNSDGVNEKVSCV

| SMILES | activation | Potency |
| --- | --- | --- |
| C/C=C/CC#N | -1.14% (inactive) |  |
| NC(=O)CCl | -0.0347% (inactive) |  |
| Nc1ccc(Br)cc1 |  | inactive |
| NCCOS(=O)(=O)O | 0.167% (inactive) |  |
| CC(=O)C(Cl)Cl | -0.323% (inactive) |  |
| O=C(O)C(F)(F)C(F)(F)C(F)(F)C(F)(F)C(F)(F)C(F)(F)C(F)(F)F |  | inactive |
| CC[n+]1c(-c2ccccc2)c2cc(N)ccc2c2ccc(N)cc21 |  | inactive |
| CC(=NC#N)N(C)Cc1ccc(Cl)nc1 | -0.549% (inactive) |  |
| Brc1ccc(Br)cc1 |  | inactive |
| Cc1[nH]c(=O)n(C(C)(C)C)c(=O)c1Cl |  | inactive |
| Clc1ccc(C(c2ccccc2Cl)C(Cl)(Cl)Cl)cc1 (stereo not given) |  | inactive |
| CCCCCCCCCCCCCCn1cc[n+](C)c1 |  | 21.9 µM (active) and 30.6 µM (active) and inactive |
| Cc1cccc(N=Nc2ccc(N(C)C)cc2)c1 |  | inactive |
| Nc1cc(Cl)cc(Cl)c1 |  | inactive |
| Cc1ccc(N)c(N)c1 |  | inactive |
| O=C(Cc1ccccc1)c1ccccc1 | -0.735% (inactive) |  |
| CC(C)CCON=O | 11.5% (inactive) |  |
| Clc1ccccc1Cl |  | inactive |
| O=C(O)C(F)(F)C(F)(F)C(F)(F)C(F)(F)C(F)(F)C(F)(F)C(F)(F)C(F)(F)C(F)(F)C(F)(F)F | -3.04% (inactive) |  |
| CCC(C)(C)c1ccc(O)cc1 |  | 55.5 µM (active) and inactive |

| SMILES | activation | Potency |
| --- | --- | --- |
| CCOC(=O)C(O)(c1ccc(Cl)cc1)c1ccc(Cl)cc1 |  | 6.99 µM (active) and inactive |
| N#Cc1cccc(C#N)c1 |  | inactive |
| Nc1ccc(Cl)cc1N |  | 20.3 µM (active) and 6.16 µM (active) |
| CC(C)Nc1nc(Cl)nc(NC(C)C)n1 |  | inactive |
| CN(C)P(=O)(N(C)C)N(C)C |  | inactive |
| Nc1ccc(Cl)cc1 |  | inactive |
| O=C(NCNC(=O)NC1C(=O)NC(=O)N1CO)NC1C(=O)NC(=O)N1CO (stereo not given) | -1.76% (inactive) |  |
| Cc1ccc([N+](=O)[O-])cc1 |  | inactive |
| CC12CC1(C)C(=O)N(c1cc(Cl)cc(Cl)c1)C2=O (stereo not given) |  | inactive |
| CCOP(=O)(OCC)SCCSCC |  | inactive |
| CCOC(=S)S |  | inactive |
| CC[N+]1(C)CCCC1 |  | inactive |
| COS(=O)(=O)c1ccc(C)cc1 | -7.1% (inactive) |  |
| CC(C)COC(=O)c1ccccc1C(=O)OCC(C)C |  | 5.5 µM (active) and inactive |
| CNC(=O)O/N=C(\SC)C(=O)N(C)C |  | inactive |
| CCCOC(=O)c1ccccc1C(=O)OCCC |  | inactive |
| FC(Cl)(Cl)Cl | -0.708% (inactive) |  |
| Brc1ccc(Oc2ccccc2)cc1 |  | inactive |
| N#Cc1ccccn1 |  | inactive |
| CCOP(=S)(OCC)O/N=C(\C#N)c1ccccc1 |  | inactive |
